These results are taken from PubChem BioAssay (EPA / NIEHS).

Values joined by “and” are separate entries in the source; they are usually repeats but may differ in a detail not shown here. Equal values may be shown once. Records with an inconclusive call do not appear. Some compounds were tested as several samples or in several runs, with calls that do not always agree. Active and inactive are the calls of the source. Rule for the calls: active = hit-call score of the fitted dose curve at least 0.9, where 1 is the maximum; inconclusive = response in the unintended direction; inactive = score below 0.9.

The nature of experiment [1]: ACEA_ER_AUC_viability: ACEA Biosciences xCELLigence Real-Time Cell Analysis on Estrogen Receptor Agonism for Viability (AID 2283782).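 Note: hit means loss of impedance signal meaning reduced cell growth or viability.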 The essentials: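 Viability endpoint: reduced impedance area under the curve relative to DMSO, recorded by real-time electrode sensing over ~80 h of continuous exposure. Duplicate plates of T47D in hormone-depleted medium; eight concentrations, 1:4 dilutions, 100 uM maximum.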

In experiment [2] the target is AR (gene 367) (UniProt P10275). The experiment is described as follows: ACEA_AR_agonist_80hr: ACEA Biosciences xCELLigence Real-Time Cell Analysis on Androgen Receptor Agonism for Proliferation (AID 2283783).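 Note: hits increase impedance growth signal above DMSO baseline.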 The essentials: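 Eight concentrations, 1:4 serial dilution from a 100 uM final top, in biological duplicate. Impedance-based real-time growth of 22Rv1 cells after overnight baseline, recorded hourly and read at 80 hours. Controls: testosterone, MG132, assay media.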
AR (gene 367), sequence (P10275 whole entry, looked up): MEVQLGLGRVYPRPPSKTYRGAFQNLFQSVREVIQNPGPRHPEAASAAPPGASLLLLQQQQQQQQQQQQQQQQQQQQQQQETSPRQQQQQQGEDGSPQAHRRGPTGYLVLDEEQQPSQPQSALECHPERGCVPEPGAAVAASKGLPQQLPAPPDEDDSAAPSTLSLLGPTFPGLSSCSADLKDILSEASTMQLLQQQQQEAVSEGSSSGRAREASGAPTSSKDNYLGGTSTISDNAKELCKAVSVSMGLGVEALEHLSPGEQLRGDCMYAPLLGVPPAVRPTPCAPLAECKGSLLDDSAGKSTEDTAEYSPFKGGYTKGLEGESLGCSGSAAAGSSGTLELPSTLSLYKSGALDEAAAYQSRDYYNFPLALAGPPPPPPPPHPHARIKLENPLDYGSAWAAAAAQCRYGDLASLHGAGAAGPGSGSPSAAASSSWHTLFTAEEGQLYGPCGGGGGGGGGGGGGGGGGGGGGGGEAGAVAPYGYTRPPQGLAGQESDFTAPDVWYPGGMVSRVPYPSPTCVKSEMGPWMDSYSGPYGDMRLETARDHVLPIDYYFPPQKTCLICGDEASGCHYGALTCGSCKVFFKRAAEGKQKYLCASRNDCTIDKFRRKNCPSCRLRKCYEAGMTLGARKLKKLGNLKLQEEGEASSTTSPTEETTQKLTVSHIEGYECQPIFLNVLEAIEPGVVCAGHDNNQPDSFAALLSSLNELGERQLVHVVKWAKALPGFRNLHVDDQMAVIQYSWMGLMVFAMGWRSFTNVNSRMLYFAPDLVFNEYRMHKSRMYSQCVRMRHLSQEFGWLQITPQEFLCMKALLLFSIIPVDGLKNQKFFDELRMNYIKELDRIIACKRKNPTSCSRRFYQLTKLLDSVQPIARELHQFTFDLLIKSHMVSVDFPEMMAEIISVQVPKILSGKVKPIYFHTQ

In experiment [3] the target is AR (gene 367) (UniProt P10275). The experiment is described as follows: ACEA_AR_antagonist_80hr: ACEA Biosciences xCELLigence Real-Time Cell Analysis on Androgen Receptor Antagonism for Proliferation (AID 2283787).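 Note: 22Rv1 human prostate cancer cells with growth followed by electrical impedance; hits lower the impedance growth signal relative to DMSO.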 Put shortly: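 Impedance-based real-time growth of 22Rv1 prostate cells, read 80 h after dosing. Eight concentrations, 1:4 series, top 100 uM final (0.5% DMSO), n = 2; signal decrease scored against DMSO.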

The nature of experiment [4]: STM_H9_NormalizedViability: Cytotoxicity Assessment at 120 hours in the Stemina devTOX quickPredict H9 human embryonic stem cell (hESC)-based Assay (AID 2283784). Put shortly:
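Viability endpoint: background-corrected CellTiter-Fluor RFU expressed relative to the 0.1% DMSO mean on each plate. Undifferentiated H9 cells were treated with daily re-dosing and media change, and loss of signal was fitted.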

Experiment [5] in a line: ATG_M_06_XSP2: Attagene TRANS-FACTORIAL Multi-Species (XSP2) HepG2 Assay for M06 Transcription Factor (Internal Marker) (AID 2283811).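 Note: hits are increases in signal above the DMSO baseline.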 Put shortly: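 Internal-marker reporter transcript, quantified by RT-PCR, 6-FAM labelling, HpaI digestion and capillary electrophoresis, 24 hours after dosing transfected HepG2 cells with 3 nM 6-alpha-fluorotestosterone and 1.5 nM norgestrel present; DMSO baseline.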

Experiment [6] relates to turtle Estrogen Receptor (ERa), gene 101933533. The experiment is described as follows: ATG_trERa_XSP2: Attagene TRANS-FACTORIAL Multi-Species (XSP2) HepG2 Assay for turtle Estrogen Receptor (ERa) (AID 2283812).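 Note: actives raise reporter signal above DMSO so AC50 reflects agonist activity.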 Put shortly:
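Readout is reporter mRNA quantified by RT-PCR with capillary electrophoresis after 24 h compound exposure, increase relative to DMSO. Uses transiently transfected human HepG2 liver cells carrying a chimeric turtle ERa-Gal4 receptor driving GAL4-UAS reporters.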

In experiment [7] the target is Estrogen receptor beta (Homo sapiens) (UniProt Q92731). Nature of the experiment: ATG_hERb_XSP2: Attagene TRANS-FACTORIAL Multi-Species (XSP2) HepG2 Assay for human Estrogen Receptor (ERb) (AID 2283813).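 Note: actives raise reporter mRNA above DMSO so AC50 reflects agonist induction.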 Put shortly:
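Transient TRANS reporter system in HepG2: after 24 h of chemical, RNA is reverse-transcribed, reporter cDNA amplified, FAM-labelled and sized by capillary electrophoresis. Induction of the human ERb-Gal4 reporter is measured relative to DMSO.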

For experiment [8], the target named is zebrafish Estrogen Receptor (ER1), esr1 (gene 259252) (UniProt P57717). Nature of the experiment: ATG_zfER1_XSP2: Attagene TRANS-FACTORIAL Multi-Species (XSP2) HepG2 Assay for zebrafish Estrogen Receptor (ER1) (AID 2283816). Put shortly:
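After 24 h compound exposure, RNA from transfected HepG2 cells was reverse-transcribed and reporter transcripts resolved by capillary electrophoresis. The TRANS format reads exogenous zebrafish ER1-Gal4 chimera activity on GAL4-UAS elements; gain of signal against DMSO.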

Experiment [9] addresses GAL4 Transcription Factor (Internal Marker), GAL4 (gene 855828) (UniProt P04386). The experiment is described as follows: ATG_GAL4_XSP2: Attagene TRANS-FACTORIAL Multi-Species (XSP2) HepG2 Assay for GAL4 Transcription Factor (Internal Marker) (AID 2283814).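 Note: GAL4 reporter mRNA background control in MRTU transfected cells not a receptor target.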 Put shortly: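 Background-control readout: gain-of-signal fitted against DMSO. After 24 h exposure of transfected HepG2 (MRTU, GAL4-UAS reporters; 3 nM 6-alpha-fluorotestosterone, 1.5 nM norgestrel present), transcripts quantified by RT-PCR and capillary electrophoresis fluorescence.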

For experiment [10], the system named is turtle Androgen Receptor (AR), gene 101947425. Nature of the experiment: ATG_trAR_XSP2: Attagene TRANS-FACTORIAL Multi-Species (XSP2) HepG2 Assay for turtle Androgen Receptor (AR) (AID 2283815).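 For AC50: reporter mRNA from a Gal4 chimera of turtle AR measured by RT-PCR; potency for gain of reporter signal meaning activation above DMSO baseline.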 Put shortly:
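Reporter transcripts were quantified via RT-PCR and capillary electrophoresis and fitted upward against DMSO. Transiently transfected human HepG2 cells carrying NR-Gal4 chimeras were exposed 24 h, with 3 nM 6-alpha-fluorotestosterone plus 1.5 nM norgestrel added.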

Estrogen receptor beta (Homo sapiens), sequence (Q92731 whole entry, looked up, the tested form may be a part): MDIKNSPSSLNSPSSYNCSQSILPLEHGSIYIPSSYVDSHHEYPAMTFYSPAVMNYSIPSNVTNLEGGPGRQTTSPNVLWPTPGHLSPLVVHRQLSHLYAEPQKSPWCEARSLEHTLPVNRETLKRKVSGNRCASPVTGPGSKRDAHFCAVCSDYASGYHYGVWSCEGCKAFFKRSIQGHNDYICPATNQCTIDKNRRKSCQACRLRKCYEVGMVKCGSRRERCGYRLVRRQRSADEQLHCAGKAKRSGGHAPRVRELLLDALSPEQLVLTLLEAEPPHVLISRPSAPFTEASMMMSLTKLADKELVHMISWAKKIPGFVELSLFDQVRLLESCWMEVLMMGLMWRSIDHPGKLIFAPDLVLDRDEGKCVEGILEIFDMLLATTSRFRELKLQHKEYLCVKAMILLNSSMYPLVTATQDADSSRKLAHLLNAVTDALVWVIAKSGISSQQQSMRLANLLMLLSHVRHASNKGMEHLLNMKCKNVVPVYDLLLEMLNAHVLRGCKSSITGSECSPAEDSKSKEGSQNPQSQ
zebrafish Estrogen Receptor (ER1), esr1 (gene 259252), sequence (P57717 whole entry, looked up, the tested form may be a part): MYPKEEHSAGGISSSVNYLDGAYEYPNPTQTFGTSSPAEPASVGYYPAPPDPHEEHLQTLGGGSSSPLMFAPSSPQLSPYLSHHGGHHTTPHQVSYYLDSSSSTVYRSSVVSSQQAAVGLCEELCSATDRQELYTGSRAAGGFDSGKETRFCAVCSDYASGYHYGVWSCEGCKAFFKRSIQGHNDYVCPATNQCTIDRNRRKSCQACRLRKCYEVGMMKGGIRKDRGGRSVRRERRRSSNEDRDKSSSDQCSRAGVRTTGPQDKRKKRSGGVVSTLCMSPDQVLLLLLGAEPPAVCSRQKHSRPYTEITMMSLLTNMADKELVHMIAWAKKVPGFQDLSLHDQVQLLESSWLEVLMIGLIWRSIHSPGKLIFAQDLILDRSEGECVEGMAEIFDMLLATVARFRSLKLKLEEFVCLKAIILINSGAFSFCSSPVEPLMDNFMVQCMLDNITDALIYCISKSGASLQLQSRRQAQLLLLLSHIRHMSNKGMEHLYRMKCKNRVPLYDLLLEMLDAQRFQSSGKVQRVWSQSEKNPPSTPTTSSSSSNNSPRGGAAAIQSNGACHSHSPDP
GAL4 Transcription Factor (Internal Marker), GAL4 (gene 855828), sequence (P04386 whole entry, looked up, the tested form may be a part): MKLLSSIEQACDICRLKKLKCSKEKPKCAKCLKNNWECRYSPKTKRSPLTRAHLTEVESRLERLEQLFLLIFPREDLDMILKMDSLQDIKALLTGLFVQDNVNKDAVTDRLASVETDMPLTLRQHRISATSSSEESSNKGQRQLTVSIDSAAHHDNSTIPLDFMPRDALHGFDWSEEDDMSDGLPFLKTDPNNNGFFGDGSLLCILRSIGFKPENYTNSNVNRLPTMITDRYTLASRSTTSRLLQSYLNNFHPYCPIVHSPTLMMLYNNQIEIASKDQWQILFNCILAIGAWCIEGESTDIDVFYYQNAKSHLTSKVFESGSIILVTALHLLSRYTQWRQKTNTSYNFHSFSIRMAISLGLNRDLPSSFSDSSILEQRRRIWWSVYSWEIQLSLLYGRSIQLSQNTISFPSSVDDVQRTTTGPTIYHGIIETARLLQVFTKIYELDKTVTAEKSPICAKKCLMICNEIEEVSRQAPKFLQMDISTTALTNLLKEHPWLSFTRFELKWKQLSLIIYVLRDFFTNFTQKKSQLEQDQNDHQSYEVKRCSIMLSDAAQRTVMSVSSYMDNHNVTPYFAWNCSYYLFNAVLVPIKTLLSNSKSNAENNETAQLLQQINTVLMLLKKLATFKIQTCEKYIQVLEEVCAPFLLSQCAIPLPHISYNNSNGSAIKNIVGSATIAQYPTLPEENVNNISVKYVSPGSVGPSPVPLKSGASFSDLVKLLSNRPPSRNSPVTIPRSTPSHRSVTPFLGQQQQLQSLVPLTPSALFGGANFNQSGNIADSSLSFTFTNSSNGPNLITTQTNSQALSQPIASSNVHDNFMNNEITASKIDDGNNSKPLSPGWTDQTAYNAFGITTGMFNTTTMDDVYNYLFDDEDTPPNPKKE

Take `CCOCn1c(-c2ccc(Cl)cc2)c(C#N)c(Br)c1C(F)(F)F`: in experiment [1], the AC50 – broadly, the concentration giving half of the maximal activity seen – is 50 µM (active). Same read-out and setting: the same measure for `CN(C1CCCCC1)C1CCCCC1`: 68.6 µM (active). Take `N#CS`: in experiment [1], the outcome was inactive. Still for that read-out and setting: the same measure for `CCN(CCO)CCO`: “inactive”.

As for `C1CN2CCN1CC2`, in [1], the result was inactive. As for `CCCCCCCCCCCCc1cccc(S(=O)(=O)O)c1`, in experiment [1], the AC50 was 83.1 µM (active). Consider `CCOc1cc(C=O)ccc1O`, for which the call in experiment [1] was inactive. The same measure, in the same setting: the same measure for `O=[N+]([O-])c1ccc(Nc2ccccc2)cc1`: “inactive”; for `CCOC(=O)C(SP(=S)(OC)OC)c1ccccc1` (stereo not drawn): “inactive”.

For `O=C(Cc1ccccc1)OCCc1ccccc1`, in [1], the AC50 was 82.5 µM (active).

For the compound `N#Cc1ccc(Cl)cc1`, in [1], the AC50 is 50 µM (active). Take `N#Cc1cccnc1`: the result in [1] was inactive.

Take `O=c1nc(O)n(Cl)c(=O)n1Cl`: the call in experiment [1] was inactive. For the compound `COCC(=O)N(c1c(C)cccc1C)[C@H](C)C(=O)OC`, the AC50 in experiment [1] is 50 µM (active). Turning to `O=C(CBr)c1ccc(O)cc1`, in experiment [1], the result was inactive. On to `O=S(=O)(C(Cl)(Cl)Cl)C(Cl)(Cl)Cl`, for which the AC50 in [1] is 5.21 µM (active).

Turning to `O=C=Nc1ccc(Cl)cc1`, the AC50 in experiment [1] was 29.9 µM (active). On the same count and under the same terms, then `CCCCCCCCCCCCOS(=O)(=O)O`, with 71.3 µM (active); and `CC1(C)[C@H](C(=O)O[C@H](C#N)c2cccc(Oc3ccccc3)c2)[C@@H]1/C=C(\Cl)C(F)(F)F`, with 42.5 µM (active).

On to `CCCCCCCCCCCCN(C)C`, for which, in experiment [1], the compound was classed as inactive. Regarding `CCOP(=S)(OCC)SCS(=O)(=O)C(C)(C)C`, the result in experiment [1] was inactive. Same read-out and setting: then `C=CCN=C=S`, with “inactive”; and `CCCCCCCCCCBr`, with “inactive”; and `O=C(O)COc1ccc(Cl)cc1`, with “inactive”.

`C=C(C)C(=O)OCCCCOC(=O)C(=C)C`: the AC50 in [1] was 30.7 µM (active). As for `CCCCS(=O)(=O)Cl`, the AC50 in [1] is 53.1 µM (active). In the case of `C=C(C)C(=O)OCC(CC)CCCC` (stereo not drawn), the outcome in experiment [1] was inactive. Take `O=S1(=O)OC(c2cc(Br)c(O)c(Br)c2)(c2cc(Br)c(O)c(Br)c2)c2ccccc21`: the compound was classed as inactive (in experiment [1]; with AR (gene 367) [2]; with AR (gene 367) [3]).

Regarding `c1ccc(-c2cccc(-c3ccccc3)c2)cc1`, the AC50 in [1] was 24.4 µM (active). As for `O=[N+]([O-])c1ccc(Cl)c([N+](=O)[O-])c1`, the AC50 in experiment [1] was 1.55 µM (active); in experiment [4] it was 16.5 µM (active); in the experiment with AR (gene 367) [3], 24.8 µM (active). For the same compound, the compound was classed as inactive in the experiment with AR (gene 367) [2]. As for `O=NN1CCCCCCC1`, the compound was classed as inactive in experiment [1]. `CC(=Cc1ccccc1)[N+](=O)[O-]`: the figures for the AC50 (in experiment [1]; with AR (gene 367) [3]) were 11.5 µM (active) and 6.33 µM (active), respectively. Regarding `CC(C)N(C(=O)CCl)c1ccccc1`, the AC50 in experiment [1] was 18.5 µM (active). Moreover, the compound was called inactive with AR (gene 367) [2].

`CC(O)(CS(=O)(=O)c1ccc(F)cc1)C(=O)Nc1ccc(C#N)c(C(F)(F)F)c1` (stereo not drawn): the result in [1], in experiment [5], in [6], in [7] and in [8] was inactive. For the compound `[Cl][Sn]([c]1ccccc1)([c]1ccccc1)[c]1ccccc1`, in experiment [5], the result was inactive. Turning to `Cc1cc(Cl)ccc1OCCCC(=O)O`, in the experiment with AR (gene 367) [3], the call was inactive. Turning to `CCOP(=S)(OCC)O/N=C(\C#N)c1ccccc1`, the compound was classed as inactive in [5], in [7], in [9], in experiment [10] and in experiment [8]. The AC50 in experiment [6] was 7.97 µM (active) and 2.27 µM (active); in experiment [8], 6.85 µM (active). `CNC(=O)O/N=C/C(C)(C)S(C)(=O)=O`: the compound was classed as inactive with AR (gene 367) [3]. With `Oc1cc(Cl)c(Cl)cc1Cl`, the compound was classed as inactive in experiment [1], in experiment [7], in [9] and in experiment [8]. For the same compound, the AC50 in experiment [6] is 13 µM (active) and 6.06 µM (active); in [7], 20.3 µM (active); in experiment [10], 7.74 µM (active) and 2.23 µM (active). As for `CN(C)C(=S)S`, the AC50 in experiment [4] was 29.2 µM (active). Consider `O=C(CCl)Nc1ccccc1`, for which the AC50 in experiment [1] is 10.8 µM (active); with AR (gene 367) [3] it was 16.6 µM (active). In addition, in the experiment with AR (gene 367) [2], the outcome was inactive.

With `O=C1c2ccccc2C(=O)C1C(=O)C(c1ccccc1)c1ccc(Cl)cc1` (stereo not drawn), the AC50 is 33 µM (active) in [1] and 25 µM (active) with AR (gene 367) [3]. Also, the result in the experiment with AR (gene 367) [2] was inactive. Consider `N#CCC#N`, for which the compound was called inactive in the experiment with AR (gene 367) [2] and with AR (gene 367) [3].

For `O=C(NC(=O)c1c(F)cccc1F)Nc1cc(Cl)c(OC(F)(F)C(F)C(F)(F)F)cc1Cl` (stereo not drawn), in the experiment with AR (gene 367) [3], the AC50 was 6.32 µM (active). With `O=C(O)COc1cc(Cl)c(Cl)cc1Cl`, the compound was called inactive (in experiment [1]; with AR (gene 367) [2]). As for `O=C(N[C@H]1CN2CCC1CC2)c1ccc2c(c1)OCCO2`, the outcome (in [1]; in the experiment with AR (gene 367) [2]; with AR (gene 367) [3]) was inactive. Turning to `CC(C)O.CC(C)O.OCCN(CCO)CCO.OCCN(CCO)CCO.[Ti]`, the outcome in [4] was inactive. Take `N#CCCC(Br)(C#N)CBr` (stereo not drawn): the AC50 in experiment [4] is 95.3 µM (active). As to `C=CC(Cl)CCl` (stereo not drawn), the compound was called inactive in the experiment with AR (gene 367) [2] and with AR (gene 367) [3].

For `O=S1OC[C@@H]2[C@H](CO1)[C@]1(Cl)C(Cl)=C(Cl)[C@@]2(Cl)C1(Cl)Cl` (stereo partly drawn), in experiment [1], the AC50 was 50 µM (active). Besides, in the experiment with AR (gene 367) [3], the call was inactive. As for `COCCl`, the result (in experiment [1]; with AR (gene 367) [3]; in [6]; in experiment [7]; in experiment [10]; in experiment [8]) was inactive. Take `O=C(NC(=O)c1c(F)cccc1F)Nc1ccc(Cl)cc1`: the outcome in [1] was inactive. Regarding `O=c1oc2ccccc2c(O)c1C(CC(O)c1ccc(-c2ccc(Br)cc2)cc1)c1ccccc1` (stereo not drawn), the AC50 in experiment [1] was 22.7 µM (active). Also, the call in [8] was inactive. For `OCCN(CCO)CCO`, the result in experiment [4] was inactive.
